# Results: PubChem BioAssay
# Calls of active or inactive are those of the source.
# What was measured:
# [1] = small molecules captured by biotinylated probe aFSTL3 – biochemical, small-molecule microarray, fluorescence 635/667, stem cell growth factor project, primary screen (AID 1064); details: higher = more signal;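 note: measures binding of the biotinylated anti-FSTL3 antibody to printed compounds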
# [2] = binders from COS7 lysate, DM2A8 probe, primary screen, torsin A project, cell lysate, small-molecule microarray, fluorescence 635/667 (AID 1065); details: higher = more signal, COS7 lysate expressing mutant human TOR1A
# [3] = small molecules captured by biotinylated probe aFGF2 – biochemical, small-molecule microarray, fluorescence 635/667, stem cell growth factor project, primary screen (AID 1067); details: higher = more signal;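 note: measures binding of biotinylated aFGF2 protein to printed compounds on slides; z-score merges feature fluorescence and signal-to-noise across triplicate slides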
# [4] = small molecules captured by biotinylated probe aFGF10 – biochemical, small-molecule microarray, fluorescence 635/667, stem cell growth factor project, primary screen (AID 1071); details: higher = more signal;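 note: score merges 667 nm spot intensity and signal to noise from triplicate slides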
# [5] = biological target: Neurogenic locus notch homolog protein 2 (Homo sapiens) (UniProt Q04721); assay: small molecules binding Notch2 protein – biochemical, small-molecule microarray, 635 nm fluorescence, stem cell growth factors, primary screen (AID 1073); details: higher = more signal
# [6] = biological target: Pro-neuregulin-1, membrane-bound isoform (Homo sapiens) (UniProt Q02297); assay: small molecules binding neuregulin-1 protein – biochemical, small-molecule microarray, fluorescence 635/667, psychiatric disease protein project, primary screen (AID 1075); details: NRG1 binding, 635 nm fluorescence, higher = more signal;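 note: score combines 667 nm spot fluorescence with signal to noise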
# [7] = tested on: Neuregulin-1 EGF-like domain; assay: small molecules binding NRG1 EGF domain – biochemical, small-molecule microarray, 635 nm fluorescence, primary screen (AID 1081); details: higher = more signal;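 note: binding of the protein to compounds printed on small-molecule microarray slides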
# [8] = FRG1 expression reporter modulators in myotubes – cell-based, C2C12 myotubes, firefly/Renilla luciferase, luminescence, FRG1 inhibition for FSHD, primary screen (AID 1084); details: FRG1 promoter luciferase, higher = more signal, called active from +8 up or from −8 down
# [9] = small molecules captured by biotinylated probe aFST – biochemical, small-molecule microarray, fluorescence 635/667, stem cell growth factor project, primary screen (AID 1086); details: higher = more signal;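 note: score merges 667 nm fluorescence with signal-to-noise of each printed compound spot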
# [10] = binders of probe aHhip on microarray, primary screen, stem cell growth factor project, biochemical, small-molecule microarray, fluorescence 635/667 (AID 1087); details: higher = more signal;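 note: score merges spot fluorescence at 667nm with spot signal to noise ratio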
# Neurogenic locus notch homolog protein 2 (Homo sapiens), sequence (Q04721 whole entry, looked up, canonical isoform): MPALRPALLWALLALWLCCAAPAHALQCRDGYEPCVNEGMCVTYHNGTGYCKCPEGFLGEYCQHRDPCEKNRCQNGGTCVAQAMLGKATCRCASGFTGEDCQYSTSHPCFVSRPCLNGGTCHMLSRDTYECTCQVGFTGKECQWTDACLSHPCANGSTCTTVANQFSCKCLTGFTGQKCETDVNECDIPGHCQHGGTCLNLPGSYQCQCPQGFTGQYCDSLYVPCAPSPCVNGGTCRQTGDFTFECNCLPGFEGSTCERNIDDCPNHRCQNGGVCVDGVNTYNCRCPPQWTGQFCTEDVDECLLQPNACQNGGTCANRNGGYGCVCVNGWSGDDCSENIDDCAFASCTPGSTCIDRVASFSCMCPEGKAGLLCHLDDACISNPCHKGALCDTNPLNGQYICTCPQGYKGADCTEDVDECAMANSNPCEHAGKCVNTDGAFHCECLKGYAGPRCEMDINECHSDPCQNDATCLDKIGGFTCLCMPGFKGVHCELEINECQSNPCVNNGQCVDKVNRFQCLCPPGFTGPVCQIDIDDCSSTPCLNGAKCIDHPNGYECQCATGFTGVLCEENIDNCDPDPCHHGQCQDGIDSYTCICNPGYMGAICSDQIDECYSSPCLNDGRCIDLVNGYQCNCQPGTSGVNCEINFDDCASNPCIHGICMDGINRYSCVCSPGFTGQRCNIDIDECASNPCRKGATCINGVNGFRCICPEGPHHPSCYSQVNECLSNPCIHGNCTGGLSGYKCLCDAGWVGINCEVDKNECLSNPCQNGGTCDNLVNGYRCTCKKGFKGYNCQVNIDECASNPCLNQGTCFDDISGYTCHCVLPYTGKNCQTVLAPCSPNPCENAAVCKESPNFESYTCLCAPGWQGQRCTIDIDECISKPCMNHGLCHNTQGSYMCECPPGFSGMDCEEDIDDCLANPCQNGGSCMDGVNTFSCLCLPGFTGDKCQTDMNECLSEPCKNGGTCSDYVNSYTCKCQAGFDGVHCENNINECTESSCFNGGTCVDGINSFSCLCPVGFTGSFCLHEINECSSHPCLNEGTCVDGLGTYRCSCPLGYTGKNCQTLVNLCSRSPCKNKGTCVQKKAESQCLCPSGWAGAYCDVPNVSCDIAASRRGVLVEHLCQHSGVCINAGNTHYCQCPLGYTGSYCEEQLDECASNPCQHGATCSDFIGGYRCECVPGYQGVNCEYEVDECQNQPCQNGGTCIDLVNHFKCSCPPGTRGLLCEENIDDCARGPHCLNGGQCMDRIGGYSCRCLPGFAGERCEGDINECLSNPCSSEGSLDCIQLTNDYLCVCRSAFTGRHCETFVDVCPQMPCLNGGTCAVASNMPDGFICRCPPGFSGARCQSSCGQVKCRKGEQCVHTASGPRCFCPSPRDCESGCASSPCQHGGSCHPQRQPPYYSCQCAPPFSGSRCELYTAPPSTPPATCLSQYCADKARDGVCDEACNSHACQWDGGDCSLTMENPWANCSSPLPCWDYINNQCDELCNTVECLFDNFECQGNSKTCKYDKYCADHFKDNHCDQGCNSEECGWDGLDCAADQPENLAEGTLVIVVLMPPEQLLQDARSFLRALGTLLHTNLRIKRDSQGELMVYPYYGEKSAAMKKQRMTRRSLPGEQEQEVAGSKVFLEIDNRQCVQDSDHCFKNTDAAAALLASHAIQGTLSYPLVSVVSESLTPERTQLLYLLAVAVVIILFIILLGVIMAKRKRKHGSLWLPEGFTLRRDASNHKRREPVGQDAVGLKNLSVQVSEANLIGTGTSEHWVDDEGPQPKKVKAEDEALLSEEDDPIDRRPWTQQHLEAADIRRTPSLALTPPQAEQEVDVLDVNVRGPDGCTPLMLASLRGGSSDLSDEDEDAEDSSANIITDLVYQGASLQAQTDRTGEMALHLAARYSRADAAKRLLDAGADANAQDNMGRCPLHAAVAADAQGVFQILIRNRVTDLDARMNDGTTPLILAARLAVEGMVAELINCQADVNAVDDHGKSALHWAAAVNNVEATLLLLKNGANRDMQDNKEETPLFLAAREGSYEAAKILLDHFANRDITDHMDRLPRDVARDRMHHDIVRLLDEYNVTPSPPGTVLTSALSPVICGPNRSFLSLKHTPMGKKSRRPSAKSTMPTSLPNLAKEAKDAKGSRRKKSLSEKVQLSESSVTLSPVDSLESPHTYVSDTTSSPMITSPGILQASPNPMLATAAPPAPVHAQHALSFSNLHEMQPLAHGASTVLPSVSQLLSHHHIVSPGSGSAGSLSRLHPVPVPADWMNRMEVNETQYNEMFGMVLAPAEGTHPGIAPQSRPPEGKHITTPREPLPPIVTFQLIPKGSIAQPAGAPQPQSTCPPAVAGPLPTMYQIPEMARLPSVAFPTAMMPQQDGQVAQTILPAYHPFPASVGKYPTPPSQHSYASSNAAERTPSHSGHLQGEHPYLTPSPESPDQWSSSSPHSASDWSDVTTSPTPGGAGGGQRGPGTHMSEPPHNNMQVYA
# Pro-neuregulin-1, membrane-bound isoform (Homo sapiens), sequence (Q02297 whole entry, looked up, the tested form may be a part, canonical isoform): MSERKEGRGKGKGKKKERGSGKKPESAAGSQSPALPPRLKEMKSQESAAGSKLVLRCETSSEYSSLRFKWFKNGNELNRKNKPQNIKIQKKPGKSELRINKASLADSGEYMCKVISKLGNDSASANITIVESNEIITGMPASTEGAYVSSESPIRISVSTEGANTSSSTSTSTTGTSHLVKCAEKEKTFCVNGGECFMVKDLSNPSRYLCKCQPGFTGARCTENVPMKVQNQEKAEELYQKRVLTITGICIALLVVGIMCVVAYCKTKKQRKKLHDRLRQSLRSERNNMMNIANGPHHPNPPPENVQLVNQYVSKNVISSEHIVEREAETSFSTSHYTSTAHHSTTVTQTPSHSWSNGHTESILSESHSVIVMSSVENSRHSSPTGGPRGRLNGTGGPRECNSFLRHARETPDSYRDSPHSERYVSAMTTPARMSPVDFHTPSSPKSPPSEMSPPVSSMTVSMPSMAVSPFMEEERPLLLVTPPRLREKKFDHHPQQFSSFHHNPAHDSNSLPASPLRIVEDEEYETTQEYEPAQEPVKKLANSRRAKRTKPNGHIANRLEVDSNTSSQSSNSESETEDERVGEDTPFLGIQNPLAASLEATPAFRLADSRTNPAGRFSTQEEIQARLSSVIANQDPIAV
SMILES,composite z-score [1],composite z-score [2],composite z-score [3],composite z-score [4],composite z-score [5],composite z-score [6],composite z-score [7],z-score [8],composite z-score [9],composite z-score [10]
COc1ccc([Si](C)(C)[C@H]2[C@H](CC(=O)N3CCC[C@H]3CO)O[C@@]3(C(=O)N(C)c4c(Br)cc(C)cc43)[C@@H]2C)cc1,0.536,1.88,0.336,1.04,0.284,2.51,1.41,-1.39 (inactive),1.12,0.104
CC(C)C[C@H]1NC(=O)CNC(=O)[C@@]23C(=O)N[C@@H](Cc4ccccc4)C2[C@H](C)[C@@]2(C)O[C@H]2C3/C=C/C/C=C\CNC1=O (stereo not given in full),-0.564,0.11,-0.159,0.582,-0.222,0.205,0.598,1.81 (inactive),0.136,-0.0121
CCCCCCc1nc(-c2ccc(OC)nc2)c(C)c2c1[Si](C(C)C)(C(C)C)OC2,-0.314,-0.0637,-0.0502,-0.234,0.0716,-0.64,-0.59,0.329 (inactive),0.0446,-0.0994
O=C1c2ccccc2[C@@]2(Cc3ccccc3N(CC(F)(F)F)C2=O)[C@H](c2ccc(CO)cc2)N1Cc1ccccc1,0.386,0.0025,-0.124,0.316,-0.661,0.0876,-0.533,0.605 (inactive),-0.0539,-0.129
C=C1C(=O)C=C2CN(C(=O)c3ccccc3)[C@@](Cc3ccc(F)cc3)(C(=O)OC)[C@@H]12,0.891,-0.595,0.25,1.12,1.71,1.89,1.09,4.89 (inactive),1.87,-0.129
COC(=O)[C@@]1(Cc2ccc(F)cc2)[C@H]2c3cc(C(=O)N(C)C)n(Cc4cccc5ccccc45)c3C[C@H]2CN1C(=O)c1ccccc1,1.84,1.71,0.398,1.16,0.77,1.13,1.33,0.255 (inactive),0.697,0.727
CCOC(=O)C1=C[C@@H](C(C)(C)C)N(S(=O)(=O)c2ccc(C)cc2)[C@H]1c1ccc(OC)cc1,-0.491,-0.103,0.0111,0.726,1.56,0.348,1.19,-3.35 (inactive),0.525,-0.212
COCCOC(=O)N1C(=O)[C@@]2(c3cc(C#CCNC(N)=O)ccc31)[C@H](C(N)=O)[C@H]1C(=O)O[C@H](c3ccccc3)[C@H](c3ccccc3)N1[C@@H]2c1ccc(O)cc1,-0.0585,0.0947,-0.0899,0.29,-0.148,0.0637,0.235,-0.329 (inactive),0.0377,-0.287
CC1(C)OB(/C=C\CC(OC(=O)c2ccncc2)c2ccccc2)OC1(C)C (stereo not given),2.93,0.214,0.0262,-1.4,-1.48,0.852,0.181,1.99 (inactive),-0.0939,-0.0296
C#CCN(C(=O)OC(C)(C)C)[C@H](CO)c1ccccc1,-0.402,0.289,-0.113,0.0182,-0.148,-0.329,0.77,-0.0216 (inactive),0.115,-0.111
COC(=O)C1=CC(c2ccc(CO)cc2)=CC(C2CC2)N(Cc2cc3c(cc2Br)OCO3)C=C1C(=O)OC (stereo not given),0.131,1.64,0.214,1.25,1.66,1.97,1.15,-2.56 (inactive),0.559,0.0278
C=CC[C@]1(C(=O)NCC(O)CO)N=C(c2ccc(OCCCO)cc2)O[C@H]1c1ccccc1CN=[N+]=[N-] (stereo not given in full),1,1.23,-0.0316,0.36,-0.757,0.323,1.23,-0.27 (inactive),0.267,0.189
COc1ccc([Si](C)(C)[C@H]2[C@H](CC(=O)N3CCC[C@H]3CO)O[C@@]3(C(=O)N(Cc4cccc(N5CCCCC5=O)c4)c4ccccc43)[C@@H]2C)cc1,-0.381,0.519,-0.126,0.682,0.757,0.836,1.14,-3.74 (inactive),0.0346,-0.0296
C=CC[C@H](OC(=O)Nc1ccc(SC)cc1)c1ccc(O)c(F)c1,0.57,0.274,-0.102,-0.575,-1.19,0.659,1.07,8.09 (active),-0.512,-0.156
COC(=O)[C@@]1(Cc2ccc(OC)cc2)[C@H]2c3cc(C(=O)N(C)C)n(Cc4c(CO)[nH]cc(C)c4=O)c3C[C@H]2CN1C(=O)c1ccccc1,0.466,0.249,-0.015,-0.112,1.56,2.09,1.37,2.07 (inactive),1.47,1.81
[N-]=[N+]=NCc1ccccc1[C@H]1OC(c2ccc(OCCCO)cc2)=N[C@@]1(Cc1ccccc1N=[N+]=[N-])C(=O)O,0.377,1.08,0.0997,0.503,1.37,1.21,1.24,4.15 (inactive),0.632,0.0623
CCCC=C(CCC)[C@@H](NC(=O)c1ccc(C(=O)OC)cc1)c1ccc(C(=O)OC)cc1,0.0362,-0.312,0.355,-0.327,0.423,0.203,-0.166,1.24 (inactive),0.484,2.54

SMILES,composite z-score [1],composite z-score [2],composite z-score [3],composite z-score [4],composite z-score [5],composite z-score [6],composite z-score [7],z-score [8],composite z-score [9],composite z-score [10]
COC(=O)[C@H](Cc1ccccc1)N1CC(C)(OC)O[C@@H](Cc2ccccc2)[C@H]1/C=C/C1CC1 (stereo not given in full),0.016,0.12,-0.073,-0.194,0.144,0.0246,0.484,-0.218 (inactive),-0.205,-0.331
C=CCOC(=O)[C@@H]1[C@H]2C(=O)O[C@H](c3ccccc3)[C@H](c3ccccc3)N2[C@H](c2ccc(OCCOC(=O)[C@H]3C[C@H]4C(=O)N[C@@H](CCCCN(C)C)C(=O)N4[C@H]3c3cccc(OCCO)c3)cc2)[C@@]12C(=O)Nc1ccccc12,1.24,0.596,0.031,-0.629,-1.13,1.96,0.815,1.02 (inactive),-0.651,-0.166
COc1ccc(C(=O)Nc2ccc(CN3C(=O)[C@]4(O[C@H](CC(=O)N(CCO)Cc5ccccc5)[C@@H]([Si](C)(C)c5ccc(OC)cc5)[C@@H]4C)c4ccccc43)cc2)cc1,-0.284,1.22,-0.0858,0.792,0.271,0.74,1.26,-0.228 (inactive),0.276,-0.0994
[N-]=[N+]=Nc1ccccc1C[C@@]1(C(=O)NCc2ccccc2)N=C(c2ccc(OCCCO)cc2)O[C@@H]1c1ccccc1,0.584,0.405,0.0421,1.05,1.46,0.794,0.747,-2.86 (inactive),0.838,-0.0296
CC(C)[Si]1(C(C)C)OCc2cc(-c3ccc(-c4ccc(Cl)c(Cl)c4)o3)nc(-c3ccc(Oc4ccccc4)cc3)c21,0.639,-1.11,-0.207,-0.738,-1.78,-0.762,-0.6,1.52 (inactive),-0.857,-0.306
COc1cc2c(cc1O)C(C)N(Cc1sc3ccccc3c1Cl)CC2 (stereo not given),0.208,-1.01,-0.17,-0.563,-0.246,0.717,0.343,0.541 (inactive),-0.133,-0.0994
C=C(COC)/C(=C/C[C@@H](OC(=O)c1ccncc1)c1ccccc1OCCO)c1cnc2ccccc2c1,-0.421,0.749,-0.085,0.922,1.58,0.495,1.17,-0.828 (inactive),0.525,-0.159
C[C@]1(C(=O)NCC(F)(F)F)c2ccccc2C(=O)N(Cc2cc(C(F)(F)F)cc(C(F)(F)F)c2)[C@H]1c1ccc(CO)cc1,0.227,-0.616,-0.0578,0.0766,-0.317,0.275,1.11,0.549 (inactive),0.0351,-0.0994
C=CCNC(=O)[C@H]1[C@@H]2C(=O)O[C@@H](c3ccccc3)[C@@H](c3ccccc3)N2[C@@H](c2ccc(O)cc2)[C@]12C(=O)Nc1ccccc12,0.318,0.111,-0.0628,-0.519,-1.15,0.992,1.09,-2.15 (inactive),-0.228,0.0749
COc1ccc(NN2C(C(O)c3ccccc3)C=CC3C(=O)N(C4CCCCC4)C(=O)C32)cc1 (stereo not given),0.0373,0.166,0.0402,0.851,1.59,1.39,1.3,1.78 (inactive),1.5,0.224
CCCCC=C[C@@H](NC(=O)C(C)(C)C)c1ccccc1,0.0905,0.161,0.0775,0.57,1.5,1.07,0.357,-0.751 (inactive),0.553,0.388
C[C@H]1C2[C@H](Cc3ccccc3)NC(=O)[C@]23C(=O)N[C@@H](Cc2ccccc2)C(=O)N2CCC[C@H]2C(=O)NC/C=C/CC/C=C/C3[C@@H]2O[C@]12C (stereo not given in full),0.0522,0.483,-0.129,0.75,0.237,0.0519,1.03,1.28 (inactive),0.101,-0.0618
CO[C@H]1O[C@H](CO)[C@@H](OC(=O)CCc2ccccc2)[C@@H]2OC(=O)[C@@H](Cc3ccc4ccccc4c3)C/C=C/C[C@H](Cc3ccc4ccccc4c3)C(=O)O[C@@H]12,-0.129,0.693,-0.179,-0.0304,-0.641,0.617,-0.127,-1.72 (inactive),-0.354,-0.0994
C=CC[C@]1(C(N)=O)N=C(c2ccc(OCCCO)cc2)O[C@H]1c1ccccc1N=[N+]=[N-],0.951,-0.385,0.087,0.672,0.737,1.8,1.06,2.63 (inactive),1.69,-0.306
COc1cc2c(cc1OC)CN(C(=O)[C@@H]1[C@H]3C(=O)O[C@H](c4ccccc4)[C@H](c4ccccc4)N3[C@H](c3ccc(O)cc3)[C@@]13C(=O)Nc1ccc(C#CC4=CCCCC4)cc13)CC2,0.105,0.576,-0.0899,0.864,1.48,0.347,1.13,0.561 (inactive),0.588,0.0479
Cc1ccc(S[C@]2(C(=O)NCCN3CCOCC3)CC(=O)N(C(C)C)[C@@H]2c2ccc(CO)cc2I)cc1,1.15,-0.158,-0.0805,-0.11,-0.521,1.69,1.35,-0.977 (inactive),0.153,-0.166
